Data on 8 compounds can be found in PubChem BioAssay (NCI).

This is part of a sample that, as a whole, favours compounds with a hit. Of some 83,000 tested, about 20% had one in any assay.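 48-hour exposure, single concentration, 96-well plates; percent growth endpoint where 0 means no net growth. Active: below 10.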 Unmarked numbers belong to inactive results. Activity calls are given as the source filed them.

Holding throughout (assay): NCI-60 one-dose screen, 48 h (100 = growth as untreated, 0 = no growth, -100 = all killed)
For assay [1], the system named is SK-MEL-2 melanoma. The conditions noted are these: 10 µM.
For assay [2], the system named is EKVX NSCLC. To be noted: 10 µM unless noted.
The subject of assay [3] is SN12C renal. To be noted: 10 µM unless noted.
In assay [4] the test system is UO-31 renal. To be noted: 10 µM unless noted.
The test system of assay [5] is TK-10 renal. To be noted: 10 µM unless noted.
Assay [6] relates to ACHN renal. The conditions noted are these: 10 µM unless noted.
Assay [7] has as its system A498 renal. The conditions noted are these: 10 µM unless noted.
Assay [8] relates to CCRF-CEM leukemia. To be noted: 10 µM unless noted.
Assay [9] relates to MOLT-4 leukemia. To be noted: 10 µM unless noted.
Assay [10] relates to SR leukemia. The conditions noted are these: 10 µM unless noted.
Assay [11] has as its system OVCAR-8 ovarian. The conditions noted are these: 10 µM unless noted.
Assay [12] has as its system OVCAR-5 ovarian. To be noted: 10 µM unless noted.
Assay [13] relates to OVCAR-4 ovarian. To be noted: 10 µM unless noted.
The test system of assay [14] is SK-OV-3 ovarian. The conditions noted are these: 10 µM unless noted.
In assay [15] the test system is IGROV1 ovarian. The conditions noted are these: 10 µM unless noted.
The test system of assay [16] is OVCAR-3 ovarian. To be noted: 10 µM unless noted.
The test system of assay [17] is HS 578T breast. The conditions noted are these: 10 µM.
The test system of assay [18] is NCI/ADR-RES ovarian. To be noted: 10 µM unless noted.
In assay [19] the test system is RPMI-8226 leukemia. To be noted: 10 µM unless noted.

In the case of `CN1CCN(c2nc(NCCNc3ccnc4cc(Cl)ccc34)c3ccccc3n2)CC1`, the growth in [1] was -45.5% (active); in assay [2] it was 52.3%; in assay [3], 10.9%; in assay [4], -9.51% (active); in assay [5], 16.5%; in assay [6], 5.61% (active). Further, the growth in assay [7] was 102%; in assay [8] it was 3.19% (active); in assay [9] it was 6.2% (active); in [10], -23.4% (active); in assay [11], 12.4%; in [12] it was 59.9%. Moreover, the growth is -0.851% (active) in assay [13]; 44.6% in assay [14]; 30.2% in assay [15]; 17.4% in assay [16]; 28.2% in [17]; 85.5% in assay [18].
Consider `COc1cc(OC)c(C(=O)/C=C/c2cc3c(cc2OCc2ccccc2)OC(C)(C)CC3)cc1CC=C(C)C`, for which the growth is 82.3% in assay [1]; 61.1% in [2]; 47.6% in assay [3]; 51.4% in [4]; 81.7% in assay [5]; 68.2% in [6]. In addition, the growth was 98.9% in assay [7]; -0.0389% (active) in assay [9]; 11.6% in assay [10]; 1.96% (active) in [11]; 64.7% in [12]; 44.7% in [13]. The growth is 78.6% in assay [14]; 66.5% in [15]; 19.2% in assay [16]; 69.6% in assay [17]; 51.9% in assay [18].
On to `CC(=Nc1ccccc1)C1=C(O)C(Cc2ccccc2)NC1=O` (configuration not stated), for which the growth in assay [1] is 26.9%; in assay [2], 23.3%; in assay [3], 36.6%; in [4] it was 43.6%; in assay [5], 54.2%; in assay [6], 40.8%. In addition, the growth in [7] was -22.1% (active); in assay [8] it was -10.9% (active); in assay [9] it was 0.239% (active); in [10] it was -12% (active); in [11], -50.4% (active); in assay [12], 18.9%. Besides, the growth was 39.6% in assay [13]; 16.8% in assay [14]; 6.28% (active) in assay [15]; -42.4% (active) in [16]; -15.3% (active) in [17]; -8.97% (active) in assay [18].
With `CCc1ccc(C2=C(O)C(=O)C(c3ccc(CC)cc3)=C(O)C2=O)cc1`, the growth in assay [1] was -44.4% (active); in assay [2], -15% (active); in assay [3], -6.25% (active); in [4], 0.57% (active); in assay [5], 5.31% (active); in assay [6] it was -9.41% (active). Further, the growth in assay [7] is -31% (active); in assay [9], -6.88% (active); in assay [10] it was -18.5% (active); in assay [11] it was -59% (active); in [12], -0.569% (active); in assay [13], -0.208% (active). Also, the growth in [14] was -9.04% (active); in assay [15], -36.3% (active); in assay [16] it was -47.2% (active); in assay [17], -21.6% (active); in assay [18], -18.5% (active).
As for `[2H]C1([2H])[C@H](C)O[C@H](C)C([2H])([2H])N1c1ccc(NC(=O)c2cccc(-c3ccc(OC(F)(F)F)cc3)c2C)cn1`, the growth in [1] is 56.1%; in [2], 61.4%; in assay [3], 56.6%; in [4] it was 54.5%; in assay [5], 63.6%; in [6] it was 78.1%. Moreover, the growth was 64.3% in assay [8]; 39.9% in assay [9]; 56.4% in [10]; 53.3% in [19]; 79.1% in assay [11]; 100% in [12]. For the same compound, the growth in assay [13] was 65.8%; in [14], 63.2%; in assay [15] it was 65.2%; in assay [16], 84.6%; in [17], 88.2%; in [18] it was 58.4%.
Consider `COC(=O)C1CCc2sc3ncnc(Nc4cn[nH]c4C(=O)Nc4ccc(CN5CCN(C)CC5)cc4)c3c21` (configuration not stated), for which the growth was -20.4% (active) in assay [1]; 8.24% (active) in [2]; 12.7% in assay [3]; -15.3% (active) in assay [4]; 5.51% (active) in assay [5]; 4.58% (active) in [6]. The growth was 1.79% (active) in assay [8]; -6.03% (active) in [9]; -25.7% (active) in assay [10]; 8.36% (active) in assay [19]; 16.6% in assay [11]; -2.74% (active) in assay [12]. Further, the growth in assay [13] was 23.5%; in [14] it was 6.43% (active); in assay [15] it was 4.94% (active); in [16], 11.4%; in assay [17] it was -3.1% (active); in assay [18] it was 54.4%.
For `CC1CCC(n2cnc3c(Cl)ncnc32)O1` (configuration not stated), the growth in [1] is 109%; in [2] it was 94.5%; in assay [3], 110%; in [4], 96.4%; in assay [5], 88%; in assay [6], 104%. The growth is 124% in assay [7]; 85.8% in [8]; 113% in assay [9]; 104% in [10]; 91.4% in [11]; 93.9% in assay [12]. Also, the growth in [13] was 104%; in assay [14], 98.6%; in assay [15], 61.7%; in assay [16], 97.1%; in [17] it was 88.1%; in assay [18], 101%.
Turning to `Cc1cc(N(CCNc2ccnc3cc(Cl)ccc23)Cc2cccs2)nc(Cl)n1`, the growth in assay [1] was -58.2% (active); in [2], 33.9%; in assay [3], -15.9% (active); in [4] it was -79.4% (active); in assay [5] it was -93% (active); in assay [6], -88% (active). Besides, the growth is -2.45% (active) in assay [8]; -38.2% (active) in assay [9]; -22.9% (active) in assay [10]; -23.2% (active) in [19]; 11.5% in [11]; 12.8% in assay [12]. The growth in assay [13] is -51.3% (active); in assay [14], -48.8% (active); in assay [15], -1.29% (active); in assay [16], -77.4% (active); in assay [17] it was -5.93% (active); in [18], -2.82% (active).
